Data from PubChem BioAssay AID504913 (The Scripps Research Institute Molecular Screening Center, 2011).
Some of the results follow. A number with no mark means an inactive call. Active and inactive are the calls of the source. Cut-off read from the data, not from the text of the source: active = activation above about 18%; inactive = the rest.

Assay: activation of mu-delta opioid heterodimer signal – cell-based, luminescence, counter-screen for HTR5A agonist project (AID 504913)
Details: U2OS counter-screen cells, complementation luminescence, 3 h; at 9.3 µM; stronger effect = higher value
Work on `COc1ccc(C(=O)O/N=C(\N)Cc2ccc(Cl)cc2Cl)cc1OC` yielded an activation of 9.9%. Work on `COc1cc2c(-c3ccc4c(c3)OCO4)c(-c3ccsc3)oc(=O)c2cc1OC` yielded an activation of -2.61%. `Cc1ccc(-c2csc(SCC(=O)Nc3cc(C)on3)n2)cc1` showed an activation of 0.69%. For `CCCN(CCc1ccccc1)C1CCc2c(O)cccc2C1` (stereo not given), the activation was 11.3%. For `O=C(c1cccnc1)N(c1cc2sc(=O)oc2c2ccccc12)S(=O)(=O)c1ccccc1`, the activation was 4.54%. Molecule `COc1ccc2[nH]cc(CCN3C(=O)c4ccc(C(=O)O)cc4C3=O)c2c1` has an activation of 1.66%. In the case of `CNc1nnc(-c2ccco2)s1`, the activation was 4.29%. In the case of `CC1CCN(S(=O)(=O)c2nnc(NC(=O)COc3ccccc3F)s2)CC1`, the activation was 3.72%. With `CC(NC(=O)c1cc(-c2ccccc2)on1)c1ccccc1` (stereo not given) the activation was 40.1% (active). For `Cc1oc2c(F)c(F)c(F)c(F)c2c1S(=O)(=O)Nc1cccc(C(F)(F)F)c1`, the activation was -0.99%. With `COc1c(Cl)cc(C(=O)Nc2ccc(Cl)cn2)cc1Cl` the activation was 9.05%. With `O=C(CNCc1ccco1)Nc1cc(S(=O)(=O)N2CCOCC2)ccc1N1CCCC1` the activation was 3.16%. `CC(C)OC(=O)c1c(NC(=O)c2ccco2)sc2c1CCCC2` gave an activation of 4.46%. In the case of `COc1cccc(/C=N/NC(=O)c2[nH]nc3c2CCc2ccccc2-3)c1O`, the activation was -4.02%. In the case of `CN(c1ccccc1)S(=O)(=O)c1cc(C(=O)N2CCN(c3ncccn3)CC2)ccc1Cl`, the activation was -0.79%. `COc1ccc(/C=C(\C#N)c2c[nH]c3ccccc23)cc1` showed an activation of 6.75%. `O=C(CC1Nc2ccccc2NC1=O)Nc1ccccc1` (stereo not given) gave an activation of 2.23%. With `O=C(Nc1ccc(C(=O)N2CCOCC2)cc1)Nc1cccc(C(F)(F)F)c1` the activation was 0.41%. `CC1(C)C2CCC1(CS(=O)(=O)NCCc1c[nH]c3ccccc13)C(=O)C2` (stereo not given) gave an activation of 0.82%. Work on `CCn1nc(C(=O)OCC(=O)N2c3ccccc3CC2C)c2ccccc2c1=O` (stereo not given) yielded an activation of 1.02%. In the case of `c1ccc(-n2nc3ccccc3n2)cc1`, the activation was 2.66%. `CC(=O)c1c(C)[nH]c(C(=O)OCC(=O)Nc2c(C)cccc2C)c1C` showed an activation of 1.59%. With `COC(=O)c1cc(S(=O)(=O)N2CCN(c3cc(C)ccc3C)CC2)c[nH]1` the activation was 0.96%. `Cc1c(C(=O)OCC(=O)N(CCC#N)c2ccccc2)oc2c1ccc1ccccc12` gave an activation of 1.04%. `CCN(CC(=O)Nc1cccc(S(=O)(=O)N2CCCCC2)c1)Cc1ccccc1` gave an activation of 4.65%.
